Drawing on PubChem BioAssay AID1851 (National Center for Advancing Translational Sciences (NCATS), 2009), this text covers AC50 and activity, negative = inhibition for 57 compounds.

Among all 16,000 compounds or so, about 4,000 (25%) were called active. Inconclusive results (about 26%) are left out. These entries were drawn from the full list. Values without a mark were called inactive. The call rests on the fitted dose curve; in most records, active means well fitted curve in the direction sought with a large enough effect; inconclusive means small, poorly fitted or top-dose-only effect, or effect the other way; inactive means no such curve, though single readings can be large or run the other way.
On the % scale 0 is the no-effect control and ±100 the full control effect.

Cytochrome P450 2C9 (Homo sapiens), sequence (P11712 whole entry, looked up): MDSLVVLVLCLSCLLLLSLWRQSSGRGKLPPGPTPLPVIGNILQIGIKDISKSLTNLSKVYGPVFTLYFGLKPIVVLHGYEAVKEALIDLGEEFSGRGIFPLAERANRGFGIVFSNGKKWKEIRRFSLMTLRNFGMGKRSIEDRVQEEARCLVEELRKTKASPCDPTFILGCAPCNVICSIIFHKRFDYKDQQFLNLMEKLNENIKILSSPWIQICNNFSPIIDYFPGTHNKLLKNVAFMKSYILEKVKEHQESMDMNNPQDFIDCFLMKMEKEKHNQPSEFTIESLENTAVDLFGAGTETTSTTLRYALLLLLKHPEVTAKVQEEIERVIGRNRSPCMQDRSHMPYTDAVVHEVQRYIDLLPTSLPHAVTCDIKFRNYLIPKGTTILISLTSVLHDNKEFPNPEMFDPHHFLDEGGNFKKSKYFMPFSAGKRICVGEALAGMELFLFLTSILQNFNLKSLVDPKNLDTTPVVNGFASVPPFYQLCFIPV

The test concerns the target Cytochrome P450 2C9 (Homo sapiens) (UniProt P11712). Put plainly: Cytochrome panel assay with activity outcomes. Conditions: recombinant CYP, pro-luciferin dealkylation, luminescence, p450-cyp2c9; series mostly up to 57.1 µM.
Broadly, the AC50 is the concentration giving half of the maximal activity seen. Take `Cc1c(NC(=O)C(Sc2ccccc2)c2ccccc2)cccc1[N+](=O)[O-]` (configuration not stated): the AC50 is 251 nM (active).
On the same count and under the same terms, next, `CCn1c(=O)[nH]c2cc(Cl)c(Cl)cc21`: “inactive”; `CCCCCCc1c(C[C@H](N)C(=O)O)o[nH]c1=O`: “inactive”.
For the compound `c1csc(CNc2ncncc2-c2ccc3c(c2)OCO3)c1`, the AC50 is 316 nM (active).
The same measure, in the same setting: the same measure for `CN(C)CC[C@H](c1ccc(Br)cc1)c1ccccn1`: “inactive”.
As for `CCS(=O)(=O)NCCc1cc2ccc(C)cc2[nH]c1=O`, the AC50 result was “inactive”.
With `CSCC[C@H](NC(=O)c1nn(C)c(=O)c2ccccc12)c1nc2ccccc2[nH]1`, the AC50 was 2000 nM (active).
Still for that read-out and setting: the same measure for `O=C(N/N=C\c1cn(-c2ccccc2)nc1-c1ccccc1)c1ccc2c(c1)OCO2`: 3980 nM (active).
The same measure, in the same setting: next, `CCOc1c2ccc(C(=O)NCc3ccc(OC(F)(F)F)cc3)cc2nn1C`: 15800 nM (active).
As for `S=c1nc[nH]c2c1ncn2Cc1ccco1`, the activity, negative = inhibition was 1.4% [at 11.4 µM].
With `CS(=O)(=O)Nc1cccc(-c2cncnc2NCc2cccs2)c1`, the AC50 is 126 nM (active).
Regarding `O=C(N/N=C\c1cn(-c2ccccc2)nc1-c1ccccc1)c1ccc(Br)o1`, the AC50 is 1580 nM (active).
The same measure, in the same setting: the same measure for `O=C(Nc1cccc(-c2nc3ncccc3o2)c1)c1sc2cc(Cl)ccc2c1Cl`: “inactive”.
Same read-out and setting: next, `O=S(=O)(c1ccc(Cl)cc1)c1cnc(-c2cccnc2)nc1-c1ccccc1`: “inactive”; `Cc1ccccc1C(=O)N1CCN(c2ccc([N+](=O)[O-])c(NCc3ccco3)c2)CC1`: 2240 nM (active); `CS(=O)(=O)Nc1cccc(-c2cncnc2NCc2ccccc2)c1`: 398 nM (active).
Same read-out and setting: next, `CCOc1c2ccc(C(=O)NCCCCc3ccccc3)cc2nn1CC`: 11200 nM (active).
With `Cc1cnc(CNc2ncncc2-c2cccc(C#N)c2)cn1`, the activity, negative = inhibition was -1.84% [at 2.29 µM].
On the same count and under the same terms, the same measure for `c1ccc2c(c1)CCCc1cc(NCCN3CCOCC3)nnc1-2`: 8.78% [at 25.6 µM].
Take `O=C1c2ccccc2C(=O)C1c1ccccc1`: the AC50 result is “inactive”.
On to `Cc1ccc(C(=O)N/N=C\c2ccc[nH]2)cc1[N+](=O)[O-]`, for which the AC50 entry was “inactive”.
The same measure, in the same setting: next, `CN(C)c1ncc2nc(-c3ccc(F)cc3)c(=O)n(C)c2n1`: “inactive”; `CCOC(=O)c1cc(-c2ccc(Cl)cc2)nc2c1c(C)nn2CCC#N`: 10000 nM (active); `OC(Cc1nc2ccccc2[nH]1)c1ccccc1Cl` (configuration not stated): 14100 nM (active).
On the same count and under the same terms, next, `C=CCN=C1CC(C)(C)CC(=O)/C1=C(\O)c1ccccc1`: “inactive”.
With `Cc1noc(C)c1-c1nc(N2CCOCC2)c2ccccc2n1`, the activity, negative = inhibition was 4.41% [at 2.29 µM].
Same read-out and setting: next, `O=C(O)CC[P+](c1ccccc1)(c1ccccc1)c1ccccc1`: 8.46% [at 11.4 µM]; `Cc1noc(C)c1-c1ccc2ncnc(NCc3cccnc3)c2c1`: -6.6% [at 2.29 µM].
As to `COc1cccc([C@@H]2Oc3ccc(OC)cc3C(=O)[C@H]2O)c1`, the activity, negative = inhibition was -9.12% [at 11.4 µM].
In the case of `CN(C)c1ccc(-c2cncnc2NCc2cccs2)cc1`, the activity, negative = inhibition was -23.6% [at 2.29 µM].
As for `CCCCSc1ccc2nc(-c3ccc(C#N)cc3)cn2c1`, the AC50 is 3550 nM (active).
Still for that read-out and setting: next, `Cc1ccc(-n2c(C)nnc2SCC(=O)N2CCc3ccccc3C2)cc1C`: “inactive”; `CCOc1ccccc1NC(=O)C(=O)NCC1CCCN1CC` (configuration not stated): “inactive”; `Cn1cccc1C(=O)N1CCC[C@@]2(CCN(c3ccccc3)C2)C1`: “inactive”.
On the same count and under the same terms, the same measure for `CC1(C)CC2(CC(c3cccs3)c3cc(Cl)c(O)cc3O2)NC(=S)N1` (configuration not stated): 1000 nM (active).
For the compound `O=C1c2ccccc2-c2ccc(N(Cc3ccc(Br)cc3)Cc3ccc(Br)cc3)cc21`, the activity, negative = inhibition is -1.26% [at 11.4 µM].
`CCOC(=O)CCN1C(=O)[C@H]2[C@H]3[C@H](O)[C@H](O)C/C(=N/OC/C=C(\C)CCC=C(C)C)[C@@H]3CC[C@@H]2C1=O`: the activity, negative = inhibition was 7.78% [at 11.4 µM].
For `CC(C)(CO)N1CCN(C(=S)Nc2ccccc2)CC1`, the activity, negative = inhibition was 10.3% [at 11.4 µM].
Regarding `COc1ccc(Nc2ncnc3sc(-c4ccccc4)cc23)cc1`, the AC50 was 3980 nM (active).
On the same count and under the same terms, next, `CCCn1nc2cc(C(=O)NCCCCc3ccccc3)ccc2c1OCC`: 12600 nM (active).
For the compound `C[C@@](N)(C(=O)O)c1ccc(P(=O)(O)O)cc1`, the AC50 result was “inactive”.
On the same count and under the same terms, the same measure for `N#Cc1ccc(C2=NC(C(F)(F)F)(C(F)(F)F)c3c(n(Cc4ccco4)c(=O)[nH]c3=O)N2)cc1`: 398 nM (active); for `CC(C)[C@H](CO)Nc1nc(Nc2ccc(C(=O)O)c(Cl)c2)c2ncn(C(C)C)c2n1`: “inactive”.
Still for that read-out and setting: the same measure for `COc1ccc(C(=O)N2CCC3(CC2)CN(C(=O)NC(C)C)C3)cc1`: “inactive”.
On the same count and under the same terms, next, `COc1cccc(-c2cncnc2NCCc2cnc[nH]2)c1`: 251 nM (active).
Regarding `CN[C@H]1[C@@H](O[C@@H]2[C@H](O[C@@H]3[C@@H](O)[C@@H](O)[C@@H](N=C(N)N)[C@@H](O)[C@@H]3N=C(N)N)O[C@H](C)[C@@]2(O)C=O)O[C@@H](CO)[C@@H](O)[C@H]1O`, the AC50 entry was “inactive”.
Consider `N#C/C(=C\c1cc([N+](=O)[O-])c(N2CCCCC2)cc1N1CCCCC1)c1nn(-c2ccccc2)c(N)c1C#N`, for which the AC50 is 316 nM (active).
`CCN(CC)CCN1c2ccccc2Sc2ccc3ccccc3c21`: the activity, negative = inhibition was 0.978% [at 11.4 µM].
For `Cc1noc(C)c1-c1ccc2ncnc(N3CCN(C)CC3)c2c1`, the activity, negative = inhibition was -6.38% [at 2.29 µM].
Still for that read-out and setting: the same measure for `O=C(O)c1c[nH]c2cc(OCc3ccccc3)ccc2c1=O`: -11.1% [at 11.4 µM].
For `Nc1ccccc1CCCC(=O)O`, the activity, negative = inhibition was 1.29% [at 11.4 µM].
The same measure, in the same setting: the same measure for `COC(=O)C/C=C\[C@@H](C)[C@@H](CO)NS(=O)(=O)c1ccc(C)cc1`: -7.12% [at 11.4 µM].
Take `COc1ccc(-c2nn(-c3ccccc3)cc2/C=N/NC(=O)c2ccc3c(c2)OCO3)cc1`: the AC50 was 3160 nM (active).
Regarding `CC(C)CCn1c(Oc2ccccc2Cl)nc2c1c(=O)n(C)c(=O)n2C`, the AC50 is 1000 nM (active).
Consider `CN1CCc2c(c3c(n2C)CCN(C)[C@H]3c2ccccc2F)[C@@H]1c1ccccc1F`, for which the AC50 result was “inactive”.
The same measure, in the same setting: next, `CCOC(=O)CSc1nnc(NC(=O)c2cccc(S(=O)(=O)N3CCCCCC3)c2)s1`: 1000 nM (active); `CCC(CC)c1nnc(NC(=O)c2cccc(S(=O)(=O)N3CCc4ccccc43)c2)s1`: 1580 nM (active).
